Results as given in the supplement of paper PMC12645437, “Orthogonal IMiD-Degron Pairs Induce Selective Protein Degradation in Cells” (ACS Chemical Biology, 2025).
Whole data set: some 8,300 sequences, median “log2 fold change of degron read counts, EGFP-low vs EGFP+ sorted cells (limma voom), compound-induced degradation” near -1.1, cut for the highest 2% near 3.2. This is one part of a sample in which the highest values are shown more often than they occur.

Target: T1, CRBN, Q96SW2
T1 chain: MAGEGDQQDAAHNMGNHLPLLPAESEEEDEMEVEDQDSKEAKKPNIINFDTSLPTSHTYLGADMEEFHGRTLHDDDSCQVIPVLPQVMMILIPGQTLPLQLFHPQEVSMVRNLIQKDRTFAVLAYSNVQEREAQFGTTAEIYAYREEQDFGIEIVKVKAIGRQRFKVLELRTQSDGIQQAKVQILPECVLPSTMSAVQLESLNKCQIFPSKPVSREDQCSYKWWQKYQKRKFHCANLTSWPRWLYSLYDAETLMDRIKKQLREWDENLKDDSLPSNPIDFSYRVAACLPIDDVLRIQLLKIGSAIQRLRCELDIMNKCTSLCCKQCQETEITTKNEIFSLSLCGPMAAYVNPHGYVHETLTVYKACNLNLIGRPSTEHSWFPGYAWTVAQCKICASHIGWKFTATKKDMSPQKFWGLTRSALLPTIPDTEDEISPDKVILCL
Assay: log2 fold change of degron read counts, EGFP-low vs EGFP+ sorted cells (limma voom), compound-induced degradation; higher = more compound-induced degradation of the degron-EGFP fusion; degrons are variants of IKZF1/3 zinc finger 2; compound dose not given here
Conditions: Jurkat, 18 h

[1] = compound: compound 19 (5-tert-butyl-thalidomide)
[2] = compound: compound 22 (5-morpholino-thalidomide)
[3] = compound: compound 33 (diphenyl IMiD analogue)
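Also: pooled lentiviral library of zinc finger degron-EGFP fusions in mCherry-positive Jurkat cells, FACS-sorted after compound exposure, with degron abundance counted by next-generation sequencing.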

Sequence | log2 fold change of degron read counts [1] | log2 fold change of degron read counts [2] | log2 fold change of degron read counts [3] | log2 fold change of degron read counts (compound: thalidomide)
FMCNVCGADFTQKGNLLRHIKL [46F_47M_49N_50V_52G_53A_54D_55F_67L_, Q9UKT9] | -2.78 | -2.8 | 1.31 | -1.76
LYCPICGFICTQKGNLLRHIKL [46L_47Y_49P_50I_52G_53F_54I_55C_67L_, Q9UKT9] | 2.94 | 2.9 | 1.98 | 0.937
FSCNVCGAPFTQKGNLLRHIKL [46F_47S_49N_50V_52G_53A_54P_55F_67L_, Q9UKT9] | 0.819 | 0.453 | -0.105 | 0.146
FKCEICGAGFTQKGNLLRHIKL [46F_47K_49E_50I_52G_53A_54G_55F_67L_, Q9UKT9] | 2.69 | -0.466 | -0.772 | 0.328
FVCEICGAGFTQKGNLLRHIKL [46F_47V_49E_50I_52G_53A_54G_55F_67L_, Q9UKT9] | 1.53 | 3.07 | 1.92 | 3.23
FSCEICGAGFTQKGNLLRHIKL [46F_47S_49E_50I_52G_53A_54G_55F_67L_, Q9UKT9] | 3.39 | 1.57 | 1.23 | 0.613
FCCEICGAGFTQKGNLLRHIKL [46F_47C_49E_50I_52G_53A_54G_55F_67L_, Q9UKT9] | 3.68 | 2.09 | 1.63 | 1.42
FMCEICGAGFTQKGNLLRHIKL [46F_47M_49E_50I_52G_53A_54G_55F_67L_, Q9UKT9] | 2.81 | 1.95 | 2.73 | 1.31
